PubChem BioAssay (EPA / NIEHS)
Results filed as inconclusive are left out. Activity calls are given as the source filed them. How the source made its calls: active means hit-call score of the fitted dose curve at least 0.9, where 1 is the maximum; inconclusive means response in the unintended direction; inactive means score below 0.9.

What was measured:
[1] = TOX21_p53_BLA_p2_viability: Viability Assessment in the Tox21 HCT-116 p53 Agonism Beta-lactamase Assay, Phase 2 (AID 2283591);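 further: compound exposure lasted 16 h at 37 °C; actives lower the ATP signal meaning cytotoxicity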
Outline: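 HCT116 p53-bla cells, 4000/well, dosed after 5 h plating (217-fold dilution of DMSO stocks) and incubated 16 h at 37C. Viability taken as cellular ATP by CellTiter-Glo luminescence after 30 min RT; signal loss marks cytotoxicity.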

[2] = molecular target: Cellular tumor antigen p53 (Homo sapiens) (UniProt P04637); experiment: TOX21_p53_BLA_p2_ratio: Tox21 HCT-116 p53 Agonism Beta-lactamase Assay, Ratio, Phase 2 (AID 2283592)
Outline: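 Cleaved-to-uncleaved substrate ratio (460 vs 530 nm) measured in HCT116 cells with an inducible beta-lactamase reporter linked to p53 activity. Compounds incubated 16 h at 37C before 2 h room-temperature CCF4-AM loading.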

[3] = TOX21_p53_BLA_p3_viability: Viability Assessment in the Tox21 HCT-116 p53 Agonism Beta-lactamase Assay, Phase 3 (AID 2283593);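 further: cells exposed to compound for 16 h before reading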
Outline: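 HCT116 cells, 4000/well, dosed 5 h after plating by pin transfer (217-fold dilution from DMSO stock) and incubated 16 h at 37C, 5% CO2. Viability read as ATP luminescence with CellTiter-Glo after 30 min at room temperature.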

[4] = molecular target: Cellular tumor antigen p53 (Homo sapiens) (UniProt P04637); experiment: TOX21_p53_BLA_p3_ratio: Tox21 HCT-116 p53 Agonism Beta-lactamase Assay, Ratio, Phase 3 (AID 2283596)
Outline: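 Cells were seeded at 4000/well, rested 5 h at 37C, then dosed with DMSO compound solutions (217-fold dilution) for 16 h. CCF4-AM substrate was loaded for 2 h at room temperature, and the 460/530 nm emission ratio was fitted for gain of signal versus DMSO.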

[5] = TOX21_p53_BLA_p4_viability: Viability Assessment in the Tox21 HCT-116 p53 Agonism Beta-lactamase Assay, Phase 4 (AID 2283597);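 further: hits lower the luminescence signal meaning cytotoxicity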
Outline: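 Viability is taken as cellular ATP: after 16 h compound exposure of HCT116 cells and a 2 h room-temperature CCF4-AM substrate step, CellTiter-Glo reagent is added and luminescence is measured 30 min later.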

[6] = TOX21_p53_BLA_p5_viability: Viability Assessment in the Tox21 HCT-116 p53 Agonism Beta-lactamase Assay, Phase 5 (AID 2283600)
Outline: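 Viability is taken from cellular ATP content, measured by luciferase luminescence in the same wells after the beta-lactamase ratio read. Cells are seeded at 4000 per well and exposed to DMSO-dissolved compounds, diluted 217-fold, for 16 h.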

[7] = molecular target: Cellular tumor antigen p53 (Homo sapiens) (UniProt P04637); experiment: TOX21_p53_BLA_p4_ratio: Tox21 HCT-116 p53 Agonism Beta-lactamase Assay, Ratio, Phase 4 (AID 2283601)
Outline: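 HCT-116 p53 beta-lactamase reporter cells (4000/well) preincubated 5 h, then compound (217-fold dilution of DMSO stock) for 16 h at 37C. CCF4-AM substrate added 2 h at room temperature; 460/530 nm emission ratio fitted upward versus DMSO.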

[8] = molecular target: Cellular tumor antigen p53 (Homo sapiens) (UniProt P04637); experiment: TOX21_p53_BLA_p5_ratio: Tox21 HCT-116 p53 Agonism Beta-lactamase Assay, Ratio, Phase 5 (AID 2283599)
Outline: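 HCT-116 p53-bla cells (4000/well) plated 5 h, dosed with compound (217-fold DMSO dilution) for 16 h at 37 C; CCF4-AM substrate 2 h at room temperature. Activity is the 460/530 nm emission ratio (405 nm excitation), fitted in gain-of-signal direction versus DMSO.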

Measured: outcome

Sequence of Cellular tumor antigen p53 (Homo sapiens) (P04637 whole entry, looked up): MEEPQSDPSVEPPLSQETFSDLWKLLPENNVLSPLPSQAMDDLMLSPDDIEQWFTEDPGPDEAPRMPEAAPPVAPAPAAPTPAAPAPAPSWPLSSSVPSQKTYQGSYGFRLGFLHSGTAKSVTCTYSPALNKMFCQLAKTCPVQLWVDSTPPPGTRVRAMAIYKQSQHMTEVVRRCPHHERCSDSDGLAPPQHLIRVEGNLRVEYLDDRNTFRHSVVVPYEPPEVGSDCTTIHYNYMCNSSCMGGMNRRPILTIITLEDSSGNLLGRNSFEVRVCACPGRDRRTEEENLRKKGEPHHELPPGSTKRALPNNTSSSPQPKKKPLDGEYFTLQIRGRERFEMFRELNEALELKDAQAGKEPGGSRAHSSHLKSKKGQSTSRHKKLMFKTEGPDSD

O=[N+]([O-])c1cccc(I)c1
not listed: [8]
inactive: all other assays above

Cc1ncc(CSSCc2cnc(C)c(O)c2CO)c(CO)c1O
not listed: [8]
inactive: all other assays above

CCCCCCCCCI
not listed: [8]
inactive: all other assays above

CC(=O)OC(C)OC(=O)C(C)c1ccc(-c2ccccc2)c(F)c1 (stereo unspecified)
not listed: [8]
inactive: all other assays above

O
not listed: [6] | [8]
inactive: all other assays above

CCN(CC)CCOC(=O)c1cccnc1
not listed: [5] | [7]
inactive: all other assays above

COC(=O)[C@H]1[C@H]2C[C@H]3c4[nH]c5ccccc5c4CCN3C[C@H]2CC[C@@H]1O
inactive: [1] | [2] | [3] | [4] | [8]

CC(C)(C)C(=O)OCOC(=O)C1N2C(=O)CC2S(=O)(=O)C1(C)C (stereo unspecified)
not listed: [6] | [8]
inactive: all other assays above
